This passage reports inhibition results from PubChem BioAssay AID1209 (Sanford-Burnham Center for Chemical Genomics, 2008).

In all, about 190,000 compounds went through this assay and about 810 (0.43%) were called active. The entries come from a sample that favours actives as a whole. A number with no mark means an inactive call. No stated cut-off is given here; in the data, active means inhibition above about 50%; inactive means the rest.

The target of this experiment is Mannose-6-phosphate isomerase (Homo sapiens) (UniProt P34949). Nature of the experiment: MPI enzyme activity inhibition – biochemical, fluorescence intensity, coupled assay, primary screen (AID 1209).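 Further: plate controls were DMSO vehicle for no effect and wells lacking substrate for full effect.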 The conditions noted are these: purified PMI enzyme, at 20 µM, hits give high values.
Mannose-6-phosphate isomerase (Homo sapiens), sequence (P34949 whole entry, looked up): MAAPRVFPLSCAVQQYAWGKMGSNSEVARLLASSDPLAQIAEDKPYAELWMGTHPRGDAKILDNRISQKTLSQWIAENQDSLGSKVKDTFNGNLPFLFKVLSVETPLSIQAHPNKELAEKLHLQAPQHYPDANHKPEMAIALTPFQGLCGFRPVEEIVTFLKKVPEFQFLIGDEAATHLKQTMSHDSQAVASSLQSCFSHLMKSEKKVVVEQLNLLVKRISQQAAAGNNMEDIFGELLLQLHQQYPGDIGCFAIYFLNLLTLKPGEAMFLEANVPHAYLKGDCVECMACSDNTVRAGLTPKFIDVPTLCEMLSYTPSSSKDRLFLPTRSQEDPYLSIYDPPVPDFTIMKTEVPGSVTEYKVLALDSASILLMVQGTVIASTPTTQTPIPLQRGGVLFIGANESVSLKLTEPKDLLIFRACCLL
`O=c1c2ccccc2sn1-c1ccccc1`: the inhibition (as a rule, the relative decrease from the control value, in per cent) is 87.2% (active).
In the case of `COc1cc2c(C#N)c(N3CCCCC3)nc(N)c2c(N)n1`, the inhibition is 66.7% (active).
Take `CCOC(=O)NC1(NCC(C)C)Oc2ccccc2O1`: the inhibition is 42.4%.
With `CC1=C/C(=N\OC(=O)/C=C/c2ccccc2)C(C)=CC1=O`, the inhibition is 3.5%.
For `CCCn1nnnc1NC(=O)c1cc(Cl)ccc1Cl`, the inhibition is 13.1%.
With `Cc1ccc(OC(=O)c2cccc(C(=O)Oc3ccc(C)cn3)n2)nc1` the figure was 51.5% (active).
Regarding `Cc1ccc(-n2c(=S)[nH]c3sc4c(c3c2=O)CCc2ccccc2-4)cc1`, the inhibition was 10.4%.
The figure for `Cc1cc([N+](=O)[O-])cnc1Sc1nccn1C` is -29.4%.
`COc1ccc(NS(=O)(=O)c2ccc(N3CCCC3)c(NC(=S)Nc3cccc(C)c3C)c2)cc1`: the inhibition was 78.9% (active).
With `CCOC(=O)c1sc(NC(=O)CSc2nc(C)cc(C)n2)c(C#N)c1C` the figure was 4.2%; with `CN(C)c1ccc(/C=N/Nc2cc(N3CCOCC3)nc(N3CCOCC3)n2)cc1`, 73.3% (active).
The figure for `CC(C)CCOc1ccc(C(=O)NCCC(=O)N2CCOCC2)cc1` is 8.3%; for `Cc1ccc(NC(=S)Nc2cccc3cnccc23)cc1` it is 80.1% (active).
The figure for `COCCN(CC(=O)NCC1CCCO1)C(=O)CCC(=O)Nc1cc(C)ccn1` (configuration not stated) is -12.3%; for `N#Cc1cccc2cnccc12` it is 9%.
`c1cc2c3c(cccc3c1)C(N1CCCCCC1)=N2`: the inhibition is 15.8%.
For the molecule `CCC1(c2ccccc2)NC(=O)N(Cc2ccc(C(=O)OC)cc2)C1=O` (configuration not stated), the inhibition is 4.1%.
On to `COc1cccc(N2CCN(c3c4c(nc5ncnn35)CCC4)CC2)c1`, for which the inhibition was -1.8%.
For `O=C(Nc1cccc(S(=O)(=O)N2CCCC2)c1)c1ccc2ccccc2n1`, the inhibition is 10%.
With `Cc1occc1C(=O)Nc1nnc(-c2cccs2)s1` the figure was 6.2%.
The figure for `Cn1cccc1C(=O)NC(=O)COC(=O)c1ccccc1O` is 9.4%.
The figure for `Cc1ccc(C(=O)Nc2ccc(Cl)cc2C)c(Cl)c1` is -5.9%.
With `N#Cc1c(SCC(N)=O)nc(-c2ccccc2)c2c1CCCC2`, the inhibition is -2.9%.
The figure for `CCOC(=O)c1nnc(-c2ccccc2)nc1Oc1ccc(Cl)cc1` is 2.2%; for `CC(NC(=O)c1sc2ccccc2c1Cl)C1CCCO1` (configuration not stated) it is 6.7%.
The figure for `CC1C(=O)Nc2ccccc2N1C(=O)C1CC1` (configuration not stated) is -18%; for `CCOC(=O)c1c(NC(=O)Nc2ccccc2)sc(C)c1C` it is 12.6%.
With `Fc1cccc(Cl)c1CNc1ccc(N2CCCC2)cc1`, the inhibition is 87.2% (active).
The figure for `CCOC(=O)CC1C(=O)NCCN1C(=O)c1cccc(C(F)(F)F)c1` (configuration not stated) is -0.3%; for `O=C1NC(=S)S/C1=C/c1ccc(N2CCOCC2)o1` it is -25.3%.
With `CCOC(=O)c1c(N)sc(C(N)=O)c1C` the figure was -5.6%; with `CC1CCCN(CCC(=O)c2ccc(Br)cc2)C1` (configuration not stated), 60.1% (active).
The figure for `COc1ccc(OC)c(C2CC(=O)N3CN(c4ccccc4)CSC3=C2C#N)c1` (configuration not stated) is 2.2%; for `O=C(Cc1ccc(Cl)cc1Cl)Nc1cccc(S(=O)(=O)Nc2ccccc2F)c1` it is 59% (active).
Take `CCC(=O)Nc1ccccc1-c1nnn(CC(=O)N2c3ccccc3CC2C)n1` (configuration not stated): the inhibition was 13%.
The figure for `COc1ccc(N2C(=O)/C(=C/N(C)C)NC2=S)cc1` is 6.1%; for `Cc1cccnc1Nc1nc(-c2ccc(O)cc2O)cs1` it is 10.6%; for `CCOC(=O)N1CCN(c2cc(N(C)CCO)c([N+](=O)[O-])c3nonc23)CC1` it is 20.8%.
As for `O=C(Nn1cnnc1)c1ccc(Br)s1`, the inhibition is -17.3%.
The figure for `COc1c(C(O)CC(C)C)ccc2c1C(=O)OCc1cc(C)cc(O)c1O2` (configuration not stated) is 23.7%; for `CCCCN(C(=O)Cn1nnc2ccccc21)C(C(=O)NCc1ccco1)c1ccncc1` (configuration not stated) it is -0.5%; for `NC(=O)NC(=O)CC1S/C(=N/N=C2\CSC(=O)N2)NC1=O` (configuration not stated) it is 48.8%.
The figure for `CN(C(=O)CS(=O)(=O)c1cn(CC(=O)N2CCOCC2)c2ccccc12)c1ccccc1` is -4.3%; for `CCOC(=O)c1c(C)oc2c1c(C(c1cccnc1)N1CCN(C)CC1)c(O)c1ccccc12` (configuration not stated) it is 35.1%.
With `COC(=O)CN(c1ccc(Cl)cc1C)S(C)(=O)=O` the figure was 1.2%.
As for `COc1ccc(CCNC(=O)c2nnn(-c3cccc(C)c3)c2N)cc1OC`, the inhibition is 4.4%.
The figure for `CCc1ccc(C(=O)COC(=O)CNC(=O)c2ccco2)cc1` is -5.4%.
The figure for `CNCCCNC(=O)c1ccc(/C=N/O)nc1` is -9.8%; for `CCc1ccc(N2CCCn3c2nc2c3c(=O)n(CCN3CCOCC3)c(=O)n2C)cc1` it is -10.4%; for `COC(=O)c1c(-c2ccco2)csc1NC(=O)C1CC=CCC1C(=O)O` (configuration not stated) it is 51.4% (active).
For the molecule `CCCc1cc(C(=O)Cc2ccc(C(=O)OCC)o2)c(O)cc1O`, the inhibition is -21.9%.
With `CCN(CC)c1ccc(NC(=O)/C=C/c2cc(Br)ccc2OC)cc1` the figure was 6.9%; with `CC(=O)c1nnn(-c2ccc([N+](=O)[O-])cc2C)c1C`, -15.2%.
With `CCN(CC)S(=O)(=O)c1ccc(NC(=O)C2CCCN(C(=O)c3ccc(Cl)cc3)C2)cc1` (configuration not stated) the figure was 14.2%; with `COc1ccc(/C(O)=C2\C(=O)C(=O)N(CCN(C)C)C2c2cc(OC)c(OC)c(OC)c2)c(C)c1` (configuration not stated), -21.3%; with `Cc1cc(/C=N\NC(=O)COc2cccc3cccnc23)c(C)n1-c1ccccc1`, 1.7%.
With `COC(=O)C1=C(C(=O)OC)SC(=C2C(=S)C(C)(C)N(C(=O)C3CC3)c3ccccc32)S1` the figure was 71.6% (active).
With `C=CCOC(=O)C1=C(C)NC(=S)NC1/C=C/c1ccccc1` (configuration not stated), the inhibition was 2.3%.
With `CCOC(=O)c1c(-c2ccc(F)cc2)cn2ccccc12` the figure was 4.3%; with `CCNc1nc2[nH]c(=O)c3c(c2s1)OC(N)=C(C#N)C3c1ccc(C)cc1` (configuration not stated), 54.6% (active).
With `O=C(CCc1ccccc1)OCC(=O)c1cccc([N+](=O)[O-])c1` the figure was 3.7%; with `COc1ccc(-n2c(N)c(C(=O)NCC3CCCO3)sc2=S)cc1` (configuration not stated), 6%; with `CCOc1cc2c(C#N)c(N3CCCCC3)nc(N)c2c(N)n1`, 62.4% (active).
Take `CCOC(=O)c1c(C)oc2ccc(O)cc12`: the inhibition is 8.3%.
The figure for `CC1CCCC2(C1)NC(=S)c1c(sc3c1CCCC3)N2` (configuration not stated) is 74.4% (active).
With `CCOC(=O)c1sc(/N=C/N(C)C)nc1C` the figure was -4.1%; with `Oc1c(Br)cc(C2N=C(c3ccccc3Cl)NO2)cc1Br` (configuration not stated), 0.3%.
